Laboratory results published in the supplement of paper PMC10849652.
Targets with a hit are over-represented here; the source holds about 8,800 in all. About 0.5% of all pairs of compound and target were hits. A number with no mark means an inactive call.

The targets below were run with CN1CCC(CNc2ccc3ncc(-c4cccc(OC(F)(F)F)c4)n3n2)CC1 (assay: log2 fold change, soluble protein after heating vs DMSO (PISA); higher = thermal stabilisation; K562 lysate, 10 uM; active = over 0.2 and 3.5 SD of the protein, either way, in both replicates (recomputed)).
Outline: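 Log-two fold change in thermal stability relative to solvent controls is reported from duplicates. For each sample, crude K562 extract from dounce-homogenised pellets in PBS pH 7.4 with 1 mM MgCl2, at 1 mg/mL protein, was treated with 10 μM compound for 30 min. Aliquots heated for 3 min across 48°C-58°C were pooled, brought to 0.5% NP-40 at 4°C and cleared at 21,000xg for 90 min. The supernatant was quantified by TMTpro 16plex LC-MS/MS with channel sums equalised.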

Chain of UniProt Q9UP83 (Q9UP83 whole entry, looked up): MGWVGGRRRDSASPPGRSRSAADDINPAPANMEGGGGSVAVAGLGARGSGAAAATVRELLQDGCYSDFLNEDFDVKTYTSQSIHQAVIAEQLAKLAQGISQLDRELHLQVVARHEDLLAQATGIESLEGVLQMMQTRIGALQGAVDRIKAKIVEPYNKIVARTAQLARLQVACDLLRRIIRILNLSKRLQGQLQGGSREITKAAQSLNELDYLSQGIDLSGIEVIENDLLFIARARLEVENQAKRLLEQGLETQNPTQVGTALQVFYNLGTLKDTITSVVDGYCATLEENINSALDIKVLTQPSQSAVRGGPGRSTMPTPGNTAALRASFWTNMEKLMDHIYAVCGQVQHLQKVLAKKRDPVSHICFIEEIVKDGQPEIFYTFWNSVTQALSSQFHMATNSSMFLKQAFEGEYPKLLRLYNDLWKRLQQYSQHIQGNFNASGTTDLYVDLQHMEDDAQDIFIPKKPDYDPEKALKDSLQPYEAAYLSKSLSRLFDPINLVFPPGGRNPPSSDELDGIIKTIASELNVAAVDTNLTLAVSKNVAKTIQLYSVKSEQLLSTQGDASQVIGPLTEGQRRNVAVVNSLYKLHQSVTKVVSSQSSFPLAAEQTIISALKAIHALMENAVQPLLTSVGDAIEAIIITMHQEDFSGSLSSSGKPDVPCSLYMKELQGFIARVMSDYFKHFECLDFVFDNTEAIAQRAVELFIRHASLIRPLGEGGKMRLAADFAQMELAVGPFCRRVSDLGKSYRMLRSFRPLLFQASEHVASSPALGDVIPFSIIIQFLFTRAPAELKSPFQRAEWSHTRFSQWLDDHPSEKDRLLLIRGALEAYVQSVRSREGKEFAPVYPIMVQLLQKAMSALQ
Chain of UniProt Q9UHD1 (Q9UHD1 whole entry, looked up): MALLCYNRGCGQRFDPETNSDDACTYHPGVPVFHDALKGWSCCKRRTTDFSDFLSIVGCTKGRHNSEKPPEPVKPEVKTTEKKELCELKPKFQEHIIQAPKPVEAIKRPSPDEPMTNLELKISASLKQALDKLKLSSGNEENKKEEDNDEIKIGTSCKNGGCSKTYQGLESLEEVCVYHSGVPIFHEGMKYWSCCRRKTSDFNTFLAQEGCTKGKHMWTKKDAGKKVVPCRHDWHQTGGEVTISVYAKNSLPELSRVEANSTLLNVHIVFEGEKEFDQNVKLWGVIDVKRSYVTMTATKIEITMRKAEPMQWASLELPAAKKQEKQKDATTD
Chain of UniProt O75534 (O75534 whole entry, looked up): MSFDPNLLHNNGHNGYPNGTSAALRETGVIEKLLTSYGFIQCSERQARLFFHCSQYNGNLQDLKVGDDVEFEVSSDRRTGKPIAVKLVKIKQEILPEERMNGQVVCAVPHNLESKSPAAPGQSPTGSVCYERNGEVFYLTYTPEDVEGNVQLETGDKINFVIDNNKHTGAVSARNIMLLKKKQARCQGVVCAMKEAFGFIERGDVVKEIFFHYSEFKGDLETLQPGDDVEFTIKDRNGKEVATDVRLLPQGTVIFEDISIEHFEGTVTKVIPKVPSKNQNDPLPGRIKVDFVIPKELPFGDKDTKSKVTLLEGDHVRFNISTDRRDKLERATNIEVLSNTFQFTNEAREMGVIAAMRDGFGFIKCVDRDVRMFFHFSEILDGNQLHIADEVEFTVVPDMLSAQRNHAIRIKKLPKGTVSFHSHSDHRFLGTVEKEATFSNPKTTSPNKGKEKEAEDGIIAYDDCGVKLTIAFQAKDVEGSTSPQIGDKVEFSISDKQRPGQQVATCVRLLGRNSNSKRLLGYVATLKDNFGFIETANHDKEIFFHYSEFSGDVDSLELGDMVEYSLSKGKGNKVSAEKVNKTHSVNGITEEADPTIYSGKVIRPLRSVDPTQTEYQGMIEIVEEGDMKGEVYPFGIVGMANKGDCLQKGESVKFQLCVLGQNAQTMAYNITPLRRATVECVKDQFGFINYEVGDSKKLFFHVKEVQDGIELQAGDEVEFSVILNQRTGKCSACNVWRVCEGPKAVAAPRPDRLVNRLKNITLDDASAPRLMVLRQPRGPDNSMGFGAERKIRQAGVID
Chain of UniProt Q6UWP2 (Q6UWP2 whole entry, looked up): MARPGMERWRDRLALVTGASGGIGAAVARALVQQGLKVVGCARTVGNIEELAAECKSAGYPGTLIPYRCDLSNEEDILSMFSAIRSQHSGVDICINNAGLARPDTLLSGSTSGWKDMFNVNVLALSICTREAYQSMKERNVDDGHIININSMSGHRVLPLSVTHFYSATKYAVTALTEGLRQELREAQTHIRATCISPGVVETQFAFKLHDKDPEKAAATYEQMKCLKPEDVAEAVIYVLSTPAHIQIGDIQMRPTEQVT
Chain of UniProt Q14746 (Q14746 whole entry, looked up): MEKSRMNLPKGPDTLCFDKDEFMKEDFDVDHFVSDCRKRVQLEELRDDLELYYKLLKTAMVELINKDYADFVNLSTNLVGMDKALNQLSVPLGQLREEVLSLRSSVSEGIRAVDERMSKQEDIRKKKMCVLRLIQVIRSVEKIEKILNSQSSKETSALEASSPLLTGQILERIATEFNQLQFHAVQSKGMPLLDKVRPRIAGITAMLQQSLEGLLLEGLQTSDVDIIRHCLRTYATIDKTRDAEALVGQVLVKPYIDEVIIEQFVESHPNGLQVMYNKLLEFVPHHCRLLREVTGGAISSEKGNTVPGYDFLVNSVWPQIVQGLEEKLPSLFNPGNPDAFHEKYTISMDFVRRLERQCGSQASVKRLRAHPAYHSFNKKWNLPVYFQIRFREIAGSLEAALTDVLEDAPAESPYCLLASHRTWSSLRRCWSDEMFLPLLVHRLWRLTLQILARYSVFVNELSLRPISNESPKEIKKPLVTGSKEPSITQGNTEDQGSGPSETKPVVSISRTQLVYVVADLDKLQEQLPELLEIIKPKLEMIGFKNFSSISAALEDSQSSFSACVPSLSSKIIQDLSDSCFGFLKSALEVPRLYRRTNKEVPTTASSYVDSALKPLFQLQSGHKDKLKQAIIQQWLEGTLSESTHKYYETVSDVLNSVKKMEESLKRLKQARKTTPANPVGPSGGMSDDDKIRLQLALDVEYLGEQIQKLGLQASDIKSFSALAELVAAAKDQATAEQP
Chain of UniProt Q9Y2V7 (Q9Y2V7 whole entry, looked up): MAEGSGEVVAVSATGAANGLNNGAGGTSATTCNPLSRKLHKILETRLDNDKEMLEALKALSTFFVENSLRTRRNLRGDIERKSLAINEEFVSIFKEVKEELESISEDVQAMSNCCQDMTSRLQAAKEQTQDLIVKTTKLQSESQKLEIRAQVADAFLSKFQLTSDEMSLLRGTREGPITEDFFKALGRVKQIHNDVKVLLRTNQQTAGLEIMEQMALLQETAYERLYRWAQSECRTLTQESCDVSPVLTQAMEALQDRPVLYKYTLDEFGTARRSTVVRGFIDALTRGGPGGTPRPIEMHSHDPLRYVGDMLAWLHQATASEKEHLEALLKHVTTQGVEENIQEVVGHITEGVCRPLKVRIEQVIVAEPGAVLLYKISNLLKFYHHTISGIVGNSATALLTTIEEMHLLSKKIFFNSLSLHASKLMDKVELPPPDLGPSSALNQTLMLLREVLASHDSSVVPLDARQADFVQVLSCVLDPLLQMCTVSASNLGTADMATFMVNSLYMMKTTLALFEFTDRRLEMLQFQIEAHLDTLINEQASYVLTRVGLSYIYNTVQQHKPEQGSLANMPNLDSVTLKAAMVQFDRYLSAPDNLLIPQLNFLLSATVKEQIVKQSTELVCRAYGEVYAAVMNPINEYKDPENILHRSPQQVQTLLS
Chain of UniProt P06732 (P06732 whole entry, looked up): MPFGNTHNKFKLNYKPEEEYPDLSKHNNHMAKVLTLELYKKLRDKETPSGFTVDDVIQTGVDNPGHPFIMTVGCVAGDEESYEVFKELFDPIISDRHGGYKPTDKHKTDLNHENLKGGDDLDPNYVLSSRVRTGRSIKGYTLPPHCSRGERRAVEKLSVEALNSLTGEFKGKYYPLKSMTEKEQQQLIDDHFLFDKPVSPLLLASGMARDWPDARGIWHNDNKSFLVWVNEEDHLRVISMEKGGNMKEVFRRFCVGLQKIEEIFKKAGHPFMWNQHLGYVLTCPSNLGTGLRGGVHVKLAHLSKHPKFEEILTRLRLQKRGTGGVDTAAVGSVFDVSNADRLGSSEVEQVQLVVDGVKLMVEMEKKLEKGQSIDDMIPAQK
Chain of UniProt Q9NPI6 (Q9NPI6 whole entry, looked up): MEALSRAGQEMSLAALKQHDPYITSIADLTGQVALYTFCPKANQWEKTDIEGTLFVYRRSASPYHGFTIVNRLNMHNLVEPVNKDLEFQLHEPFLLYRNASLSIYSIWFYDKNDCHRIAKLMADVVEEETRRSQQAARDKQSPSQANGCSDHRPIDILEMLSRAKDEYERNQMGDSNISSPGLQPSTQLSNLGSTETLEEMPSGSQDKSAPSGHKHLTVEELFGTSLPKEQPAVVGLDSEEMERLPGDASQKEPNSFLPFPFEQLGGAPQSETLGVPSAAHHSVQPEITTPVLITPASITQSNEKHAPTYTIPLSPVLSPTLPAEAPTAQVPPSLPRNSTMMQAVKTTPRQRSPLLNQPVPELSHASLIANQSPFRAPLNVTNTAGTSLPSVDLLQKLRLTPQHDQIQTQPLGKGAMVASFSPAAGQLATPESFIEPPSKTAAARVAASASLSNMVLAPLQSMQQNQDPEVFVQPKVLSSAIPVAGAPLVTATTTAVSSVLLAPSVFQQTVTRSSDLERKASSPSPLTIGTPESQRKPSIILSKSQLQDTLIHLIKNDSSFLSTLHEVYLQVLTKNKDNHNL
Chain of UniProt P61923 (P61923 whole entry, looked up): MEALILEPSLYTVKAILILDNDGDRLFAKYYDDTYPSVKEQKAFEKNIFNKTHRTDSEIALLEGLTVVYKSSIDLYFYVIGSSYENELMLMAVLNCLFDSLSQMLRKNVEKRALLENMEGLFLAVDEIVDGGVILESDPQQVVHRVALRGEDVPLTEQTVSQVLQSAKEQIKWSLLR
Chain of UniProt P04080 (P04080 whole entry, looked up): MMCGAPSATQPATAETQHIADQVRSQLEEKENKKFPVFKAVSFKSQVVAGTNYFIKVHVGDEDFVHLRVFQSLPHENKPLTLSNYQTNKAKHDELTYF

Target | log2 fold change
CKM (UniProt P06732) | 0.17
CMIP (UniProt Q8IY22) | -0.054
COG6 (UniProt Q9Y2V7) | 0.017
DGCR8 (UniProt Q8WYQ5) | 0.066
COPZ1 isoform 4 (UniProt P61923) | -0.187
DENND6A (UniProt Q8IWF6) | 0.004
CKAP5 (UniProt Q14008) | -0.033
CNOT2 (UniProt Q9NZN8) | -0.059
COL6A5 (UniProt A8TX70) | 0.374
DCP1A (UniProt Q9NPI6) | 0.059
COG2 (UniProt Q14746) | -0.093
DEF6 (UniProt Q9H4E7) | 0.049
CSDE1 isoform 4 (UniProt O75534) | -0.066
CNOT6L (UniProt Q96LI5) | 0.107
DHRS11 (UniProt Q6UWP2) | 0.025
DNAJC1 (UniProt Q96KC8) | -0.293 (active)
DOCK7 (UniProt Q96N67) | -0.041
CTNND1 isoform 3 (UniProt O60716) | 0.004
CHUK (UniProt O15111) | -0.097
COG5 isoform 2 (UniProt Q9UP83) | 0.01
CSTB (UniProt P04080) | 0.174
CHORDC1 (UniProt Q9UHD1) | -0.003
CSTF2 (UniProt P33240) | 0.042
